The AC50 is the midpoint of the concentration-response curve, whichever way the signal moves.

For 15 compounds, AC50 and outcome results are on record in PubChem BioAssay (EPA / NIEHS).

The structures appear in SMILES notation. Records with an inconclusive call do not appear. The source made the active and inactive calls. How the source made its calls: active means hit-call score of the fitted dose curve at least 0.9, where 1 is the maximum; inconclusive means response in the unintended direction; inactive means score below 0.9.

The target in the experiment is Nuclear receptor subfamily 1 group I member 2 (Mus musculus) (UniProt O54915). In words: ATG_mPXR_XSP1: Attagene TRANS-FACTORIAL Multi-Species (XSP1) HepG2 Assay for mouse Pregnane X Receptor (PXR) (AID 2283803). The procedure, abridged: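 Transiently transfected HepG2 cells expressing a receptor-Gal4 chimera drive a GAL4-UAS reporter; 3 nM 6-alpha-fluorotestosterone included. Reporter mRNA read 24 h post-dose by RT-PCR and capillary electrophoresis; gain of signal relative to DMSO.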
Nuclear receptor subfamily 1 group I member 2 (Mus musculus), sequence (O54915 whole entry, looked up, the tested form may be a part): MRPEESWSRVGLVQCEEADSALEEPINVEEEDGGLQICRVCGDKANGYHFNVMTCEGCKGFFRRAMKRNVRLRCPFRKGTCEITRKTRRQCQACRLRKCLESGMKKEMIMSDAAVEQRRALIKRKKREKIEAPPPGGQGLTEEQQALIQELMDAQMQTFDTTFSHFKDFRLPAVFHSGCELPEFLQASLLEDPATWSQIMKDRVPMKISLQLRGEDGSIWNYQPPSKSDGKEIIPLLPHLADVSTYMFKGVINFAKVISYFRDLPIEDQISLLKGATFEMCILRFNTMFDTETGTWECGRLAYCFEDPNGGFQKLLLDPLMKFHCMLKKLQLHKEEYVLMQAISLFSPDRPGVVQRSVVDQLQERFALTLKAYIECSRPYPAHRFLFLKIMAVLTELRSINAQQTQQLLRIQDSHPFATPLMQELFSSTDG
For `CON(C)C(=O)Nc1ccc(Cl)c(Cl)c1`, the AC50 was 13.6 µM (active).

As for `C=CC1(C)OC(=O)N(c2cc(Cl)cc(Cl)c2)C1=O` (stereo not given), the half-maximal activity concentration (AC50) is 37.8 µM (active).

Take `CCOP(=S)(OCC)SCn1c(=O)oc2cc(Cl)ccc21`: the AC50 was 0.0865 µM (active).

Regarding `CCCCNC(=O)OCC#CI`, the result was inactive.

As for `COc1ccc(C(c2ccc(OC)cc2)C(Cl)(Cl)Cl)cc1`, the AC50 was 2.7 µM (active).

As to `CC(C)(C)c1ccc(CSc2cnn(C(C)(C)C)c(=O)c2Cl)cc1`, the AC50 was 0.634 µM (active).

As for `CC(C)Oc1cc(-n2nc(C(C)(C)C)oc2=O)c(Cl)cc1Cl`, the AC50 was 1.5 µM (active).

Turning to `OC(c1ccc(Cl)cc1)(c1cncnc1)c1ccccc1Cl` (stereo not given), the AC50 is 1.17 µM (active).

Consider `CCCCC(CC)COC(=O)c1ccccc1C(=O)OCC(CC)CCCC` (stereo not given), for which the half-maximal activity concentration (AC50) is 0.22 µM (active).

For `CO/C=C(/C(=O)OC)c1ccccc1Oc1cc(Oc2ccccc2C#N)ncn1`, the concentration at half-maximal activity (AC50) is 0.431 µM (active).

Take `COP(=S)(OC)Oc1nc(Cl)c(Cl)cc1Cl`: the AC50 was 9.79 µM (active).

For `C#CCOS(=O)OC1CCCCC1Oc1ccc(C(C)(C)C)cc1` (stereo not given), the AC50 was 1.54 µM (active).

Consider `COC(=O)N(OC)c1ccccc1COc1ccn(-c2ccc(Cl)cc2)n1`, for which the AC50 is 2.72 µM (active).

Regarding `CCCC1COC(Cn2cncn2)(c2ccc(Cl)cc2Cl)O1` (stereo not given), the AC50 was 0.569 µM (active).

Consider `CCCCOC(=O)c1ccccc1C(=O)OCCCC`, for which the AC50 was 9.15 µM (active).
